aDG glyco act – alpha-DG glycosylation activation. activation, % at 10 µM. Pro5-aDG cells, alpha-DG glycosylation AlphaScreen (IIH6); 0% Pro5, 100% B10-LARGE cell signal. 360,000 tested, 0.22% active;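 active means activation of at least 8% versus controls, or a plate z-score of at least 8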;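 further: Pro5 are CHO cells carrying HIG-tagged alpha-DG that lacks glycosylation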
TROY NFkB inh – TROY signaling inhibition; Q293 LMP1-TROYcd NF-kB luciferase reporter, 4 h; inhibition, % at 10 µM; 360,000 tested, 0.98% active;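 active means compounds whose plate-normalised and pattern-corrected inhibition of the luciferase reporter signal at the single screening dose is 50% or more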
LMP1 NFkB inh – Epstein-Barr LMP1 NF-kappaB reporter inhibition; LMP1-induced NF-kappaB luciferase reporter cells, luminescence; inhibition, % at 12.5 µM; 350,000 tested, 0.69% active; AID 504558; in the data active means inhibition above about 41%; inconclusive means no clear call, values can overlap the other calls;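 further: 0% = neutral control wells and 100% = reference inhibitor control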
LGR2 inh – Drosophila LGR2 receptor signaling inhibition | HEK293 LGR2, CRE-luciferase, bursicon-stimulated, 4 h | 380,000 tested, 0.35% active | inhibition, % at 9.99 µM | AID 720647;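 active means drop in luminescence signal, shown as inhibition above about 50% in the replicate tests, limit read from the data, passing the limit was not always enough; inconclusive means probably only some replicates passing the limit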;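 further: agonist challenge used bursicon conditioned medium at about half maximal strength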
TWEAK Fn14 block – TWEAK-Fn14 signaling inhibition. TWEAK-stimulated Fn14 reporter cells, luciferase luminescence, 8 h. inhibition, % at 10 µM. 360,000 tested, 2% active. AID 1159606; in the data active means inhibition above about 50%
HSP90 refold inh – inhibitors of HSP90 luciferase refolding in rabbit reticulocyte lysate; luciferase refolding luminescence, 3 h; inhibition, % at 5.6 µM; 290,000 tested, 0.91% active; AID 1789;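 active means inhibition above the screen-wide mean plus 3 SD, computed separately per campaign, cut at about 16% in these data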;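 further: 0% = DMSO wells and 100% = 60 µM geldanamycin wells; inhibitors lower the luminescence because luciferase stays unfolded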
HSP90 inh confirm – confirmation of HSP90 inhibitors. rabbit reticulocyte lysate, luciferase refolding luminescence, 3 h. 2,300 tested, 64% active. shares compounds with HSP90 refold inh. inhibition, % at 5.9 µM; in the data active means inhibition above about 18%;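 further: 0% = vehicle wells and 100% = reference inhibitor wells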
luciferase ctr – blocks native firefly luciferase in HSP90 counter-screen | shares compounds with HSP90 refold inh | purified native firefly luciferase, luminescence | inhibition, % at 5.9 µM | 2,300 tested, 48% active;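 active means inhibition above the mean inhibition of all tested sample wells plus 3 SD, cut at about 10% in these data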;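 further: 0% = DMSO with luciferase and 100% = wells lacking luciferase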
Target sequence (P08659 whole entry, looked up): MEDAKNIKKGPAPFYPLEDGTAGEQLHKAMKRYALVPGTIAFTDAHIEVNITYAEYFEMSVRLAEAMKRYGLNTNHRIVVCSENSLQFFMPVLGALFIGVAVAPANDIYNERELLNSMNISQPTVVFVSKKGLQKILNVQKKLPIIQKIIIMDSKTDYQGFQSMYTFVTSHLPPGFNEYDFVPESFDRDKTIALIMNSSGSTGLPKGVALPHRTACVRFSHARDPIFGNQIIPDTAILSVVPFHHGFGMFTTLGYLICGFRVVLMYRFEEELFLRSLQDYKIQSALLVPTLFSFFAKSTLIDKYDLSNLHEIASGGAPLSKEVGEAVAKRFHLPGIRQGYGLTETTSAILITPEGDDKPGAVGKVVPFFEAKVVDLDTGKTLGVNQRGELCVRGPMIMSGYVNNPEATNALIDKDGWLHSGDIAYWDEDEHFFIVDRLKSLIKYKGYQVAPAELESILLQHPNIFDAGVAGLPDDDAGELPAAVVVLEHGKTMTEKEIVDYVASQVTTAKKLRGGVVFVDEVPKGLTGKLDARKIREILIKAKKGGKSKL
Numbers without * were called inactive; ? = inconclusive; · = not tested or not shown. Compounds with a hit are over-represented: about 2.6% of the library has one in this group of screens.

SMILES | aDG glyco act | TROY NFkB inh | LMP1 NFkB inh | LGR2 inh | TWEAK Fn14 block | HSP90 refold inh | HSP90 inh confirm | luciferase ctr
Cc1cccc(N2CCN(C(=O)c3ccc(CS(=O)Cc4cccc(Cl)c4)o3)CC2)c1C (configuration not stated) | 0 | 42 | 8 | -7 | 0 | 4 | · | ·
COc1ccc(-c2cc(NC=O)c3ncc(-c4ccc(OC)c(OC)c4)n3c2)cc1OC | 0 | -1 | · | -38 | 3 | · | · | ·
C[C@@H]1CN([C@@H](C)CO)C(=O)c2cc(NC(=O)c3ccccc3)ccc2O[C@@H](C)CCCCO[C@@H]1CN(C)S(=O)(=O)c1ccc(Cl)cc1 | · | · | · | -7 | · | · | · | ·
Cc1c(/C(O)=C2/C(=O)C(=O)N(CCN(C)C)C2c2ccc(C(C)C)cc2)cnn1-c1ccccc1 (configuration not stated) | 0 | -6 | -7 | 0 | 12 | -2 | · | ·
CCN(CC)c1ccc(/C=N/NC(=O)c2ccccn2)cc1 | 0 | 8 | 0 | 9 | 21 | 13 | · | ·
CCOc1ccccc1Nc1nc(-c2sc(NC(=O)c3ccc([N+](=O)[O-])cc3)nc2C)cs1 | · | · | · | · | · | 79* | 20* | -4
Cc1ccc(CC(=O)N/N=C/c2ccc3c(c2)OCO3)cc1 | 0 | -41 | -20 | -18 | -10 | 20* | -5 | -14
CCCc1cc(-c2[nH]ncc2-c2ccc3c(c2)OCCCO3)c(O)cc1OC | · | · | · | · | · | 0 | · | ·
C[C@H]1CN([C@@H](C)CO)C(=O)Cc2cc(NC(=O)Nc3ccccc3)ccc2O[C@H]1CN(C)S(=O)(=O)c1cccs1 | · | · | · | -27 | · | · | · | ·
CNC[C@H]1OCCCC[C@@H](C)Oc2ccc(NS(=O)(=O)c3ccccc3)cc2C(=O)N([C@@H](C)CO)C[C@@H]1C | · | · | · | 4 | · | · | · | ·
COc1cccc(C(=O)Nc2nc3ccccc3[nH]2)c1 | 0 | 33 | ? | · | 87* | 27* | 67* | 56*
O=S(=O)(O)c1cccc2c(N=Nc3ccc(O)c4ncccc34)cccc12 | 0 | -27 | 1 | · | 11 | 4 | · | ·
CCOC(=O)c1cn2nc(N3CCCC3)ccc2n1 | 0 | 48 | 53* | 68* | 79* | 34* | 67* | 43*
COc1ccccc1-c1ccc(C(=O)O)o1 | 0 | -68 | -12 | -23 | -12 | 46* | 54* | -14
CN(C)C(CNC(=O)C1CCN(S(=O)(=O)c2ccccc2)CC1)c1ccccc1 (configuration not stated) | 0 | -1 | -3 | -5 | -9 | 1 | · | ·
C[C@@H]1CN([C@@H](C)CO)C(=O)c2cc(NC(=O)CCC(F)(F)F)ccc2O[C@H]1CN(C)C | · | · | · | -7 | · | · | · | ·
Fc1ccc(-c2csc(Nc3ccccn3)n2)c(F)c1 | 0 | 9 | -66 | -7 | 42 | -4 | · | ·
COc1cccc(S(=O)(=O)N2C[C@@H](O)COC[C@H]3O[C@@H](CC(=O)NCCCN4CCOCC4)CC[C@@H]32)c1 | · | · | · | -32 | · | · | · | ·
CN=c1scc(-c2cccs2)n1/N=C/c1ccc(O)c(O)c1O | 0 | 89* | 17 | -23 | 87* | 24* | 87* | 78*
N#CC(Cc1cccc(CC(C#N)(c2ccccc2)c2ccccc2)c1)(c1ccccc1)c1ccccc1 | 1 | 3 | 6 | -4 | -10 | 40* | 11 | -7
Cc1cccc(-n2ncc3c(N4CCOCC4)ncnc32)c1 | 0 | 68* | 66* | 90* | 85* | 54* | 77* | 68*
COc1ccccc1-c1cc(C(=O)N2CCCC2)no1 | 0 | -20 | -13 | -95 | 16 | 3 | · | ·
CCOc1ccc(OCc2ccc(C(=O)N3CCCC3)o2)cc1 | 0 | -22 | 6 | -9 | 13 | 30* | 19* | -30
CC1CCN(c2ccc(-c3cccc(NC(=O)C(F)(F)F)c3)nn2)CC1 | 0 | 83* | 80* | 97* | 101* | 19* | 56* | -18
Cc1ccc(OCc2ccc(C(=O)O)o2)cc1C | 0 | -72 | -9 | -113 | 0 | 70* | 71* | 5
SMILES | aDG glyco act | TROY NFkB inh | LMP1 NFkB inh | LGR2 inh | TWEAK Fn14 block | HSP90 refold inh | HSP90 inh confirm | luciferase ctr
CCCSc1nc(SCC(=O)NCc2ccccc2)c2c3c(sc2n1)COC(C)(CC)C3 (configuration not stated) | 0 | -22 | 29 | · | -11 | 28* | 5 | -3
C[C@H](O)C#Cc1ccc2c(c1)O[C@H](CN(C)C(=O)CN(C)C)[C@H](C)CN([C@H](C)CO)S2(=O)=O | · | · | · | -8 | · | · | · | ·
C[C@@H]1CN([C@H](C)CO)C(=O)c2cccc(NS(=O)(=O)c3ccc(F)cc3)c2O[C@@H]1CN(C)Cc1ccc(C(F)(F)F)cc1 | · | · | · | 9 | · | · | · | ·
CCc1nn2cc(-c3ccccc3)nc2s1 | 0 | 84* | 66* | · | 93* | 65* | 81* | 73*
O=C(Nc1ccccc1)N1CCN(Cc2ccc(Cl)cc2)CC1 | 0 | -9 | -4 | 27 | 13 | -1 | · | ·
Clc1ccc(-n2ncc3c(N4CCCCCC4)ncnc32)cc1 | 0 | 92* | 41* | 96* | 105* | 63* | 83* | 86*
CCOc1ccc(NC(=O)Nc2cccc(C(=O)O)c2)cc1 | 0 | -53 | 81* | 105* | 23 | 89* | 90* | 85*
CN1Cc2sc(NC(=S)NC(=O)c3ccccc3)c(C#N)c2CC1(C)C | · | · | · | 9 | · | 17* | 31* | 15*
CC1CCc2nc(NC(=O)C3COc4ccccc4O3)sc2C1 (configuration not stated) | 0 | 82* | 40 | · | 96* | 57* | 72* | 66*
CC(OC(=O)/C=C/c1cccs1)C(=O)Nc1ccc(S(N)(=O)=O)cc1 (configuration not stated) | 0 | -5 | -2 | 23 | 5 | 4 | · | ·
CCNC(=O)Nc1ccc2c(c1)C(=O)N(C)[C@H]1CC[C@H](CC(=O)NCCN3CCCC3)O[C@@H]1CO2 | · | · | · | 6 | · | · | · | ·
Cc1noc(C)c1S(=O)(=O)N(C)C[C@@H]1OCCCC[C@@H](C)Oc2ccc(NC(=O)Nc3ccc(F)cc3)cc2C(=O)N([C@@H](C)CO)C[C@@H]1C | · | · | · | 5 | · | · | · | ·
O=C(O)c1ccc(/C=C/C(=O)c2ccc3c(c2)OCCCO3)cc1 | 0 | -28 | -2 | -58 | 17 | 51* | 65* | -4
Cc1ccc(NC(=O)c2ccc3ncsc3c2)cc1S(=O)(=O)N(C)C | · | · | · | -70 | · | 19* | 24* | 20*
O=C(C[C@H]1C[C@@H]2c3cc(NC(=O)CC4CC4)ccc3O[C@@H]2[C@H](CO)O1)NCc1ccncc1 | · | · | · | 23 | · | · | · | ·
C[C@@H]1CN([C@@H](C)CO)C(=O)c2cccc(NC(=O)C3CCCCC3)c2O[C@@H]1CN(C)Cc1ccc(C(=O)O)cc1 | · | · | · | 6 | · | · | · | ·
Cc1cc(C(=O)Nc2ccc(N3CCCCC3)cc2)no1 | 0 | 26 | 29 | ? | 73* | 24* | 50* | 36*
CSc1nc2ccc(S(=O)(=O)N3CCCC3)cc2s1 | 0 | 27 | -4 | -20 | -8 | 1 | · | ·
c1ccc(-c2nnc(-c3ccccn3)s2)nc1 | 0 | 28 | 47* | 60* | 81* | 35* | 64* | 44*

Screens: PubChem BioAssay, several laboratories
